According to PubChem BioAssay (Tox21):
Inconclusive results are not listed. Some compounds were tested as several samples or in several runs, with calls that do not always agree. Calls of active or inactive are those of the source. Calls come from the whole dose curve; as a rule, active = well fitted curve in the direction sought with a large enough effect in the repeat runs; inconclusive = weak or mixed curves; inactive = no such curve, though single readings can be large; an effect the other way counts as inactive or inconclusive.

How the values were obtained:
[1] = qHTS RealTime-Glo MT Cell Viability Assay in HEK293 cells - 16 hour (AID 1224872); note: nearly all actives have a fitted effect of over 50% in size; note: potency is the fitted concentration of half-maximal effect
Outline: (§1)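 HEK293 cells seeded with NanoLuc/prosubstrate reagent, rested 5 h at 37 C, then dosed and kept at 37 C up to 40 h. Nonlytic real-time luminescence from viable cells read at 0, 8, 16, 24, 32 and 40 h.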

[2] = qHTS RealTime-Glo MT Cell Viability Assay in HepG2 cells - 8 hour (AID 1224873); note: nearly all actives have a fitted effect of over 55% in size
Outline: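 Real-time viability: cells seeded at 600 per well together with NanoLuc and cell-permeant prosubstrate, compounds added after 5 h incubation. Luminescence tracked at 0, 8, 16, 24, 32 and 40 h of exposure.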

[3] = qHTS RealTime-Glo MT Cell Viability Assay in HEK293 cells - 40 hour (AID 1224874); details: RealTime-Glo luminescence; max response: stronger effect = lower value; note: nearly all actives have a fitted effect of over 50% in size; note: potency is the fitted concentration of half-maximal effect
Outline: (§2)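 Real-time viability in HEK293: signal arises when living cells convert a prosubstrate for NanoLuc in the medium, so luminescence tracks viable cell number. Compound (23 nL, DMSO) added 5 h post-seeding; kinetic reads at 0–40 h, 37 C.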

[4] = qHTS RealTime-Glo MT Cell Viability Assay in HepG2 cells - 32 hour (AID 1224877); note: nearly all actives have a fitted effect of over 55% in size; note: potency is the fitted concentration of half-maximal effect
Outline: (§3)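 HepG2 cells (600/well) were dispensed with RealTime-Glo reagents, incubated 5 h at 37 °C, then treated with compounds in DMSO for up to 40 h. Nonlytic NanoLuc luminescence reflecting viable cells was read at each stated time point.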

[5] = A CellTox Green Cytotoxicity Assay to monitor cytotoxicity in HepG2 cells - 24 hour (AID 1224878); note: nearly all actives have a fitted effect of over 45% in size
Outline: (§4)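 Cells and non-lytic dye reagent are dispensed together (600 HepG2 cells/well) and incubated 5 h before DMSO compound transfer. Kinetic fluorescence is then recorded in the same wells during 40 h at 37 C.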

[6] = A CellTox Green Cytotoxicity Assay to monitor cytotoxicity in HepG2 cells - 40 hour (AID 1224879); note: nearly all actives have a fitted effect of over 40% in size; note: potency is the fitted concentration of half-maximal effect
Outline: as §4

[7] = qHTS RealTime-Glo MT Cell Viability Assay in HEK293 cells - 0 hour (AID 1224880); note: top concentration of the series differs between compounds; nearly all actives have a fitted effect of over 45% in size
Outline: as §2

[8] = A CellTox Green Cytotoxicity Assay to monitor cytotoxicity in HEK293 cells - 32 hour (AID 1224881); note: nearly all actives have a fitted effect of over 40% in size; note: potency is the fitted concentration of half-maximal effect
Outline: (§5)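 Cells (HEK293, 600/well) and dye reagent are dispensed together. After 5 h at 37 C, 23 nL compound is pinned in. Plates stay at 37 C for 40 h with fluorescence read at 0h, 8h, 16h, 24h, 32h and 40h.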

[9] = A CellTox Green Cytotoxicity Assay to monitor cytotoxicity in HepG2 cells - 0 hour (AID 1224882); note: nearly all actives have a fitted effect of over 35% in size
Outline: as §4

[10] = A CellTox Green Cytotoxicity Assay to monitor cytotoxicity in HEK293 cells - 8 hour (AID 1224884); note: nearly all actives have a fitted effect of over 35% in size
Outline: as §5

[11] = qHTS RealTime-Glo MT Cell Viability Assay in HepG2 cells - 16 hour (AID 1224885); note: nearly all actives have a fitted effect of over 50% in size
Outline: as §3

[12] = qHTS RealTime-Glo MT Cell Viability Assay in HEK293 cells - 24 hour (AID 1224886); note: nearly all actives have a fitted effect of over 50% in size; note: potency is the fitted concentration of half-maximal effect
Outline: as §1

[13] = qHTS RealTime-Glo MT Cell Viability Assay in HepG2 cells - 0 hour (AID 1224889); note: nearly all actives have a fitted effect of over 50% in size
Outline: as §3

[14] = A CellTox Green Cytotoxicity Assay to monitor cytotoxicity in HepG2 cells - 8 hour (AID 1224890); note: nearly all actives have a fitted effect of over 45% in size
Outline: as §4

[15] = A CellTox Green Cytotoxicity Assay to monitor cytotoxicity in HepG2 cells - 16 hour (AID 1224876); note: nearly all actives have a fitted effect of over 45% in size; note: potency is the fitted concentration of half-maximal effect
Outline: as §4

[16] = qHTS RealTime-Glo MT Cell Viability Assay in HEK293 cells - 8 hour (AID 1224887); note: nearly all actives have a fitted effect of over 50% in size; note: potency is the fitted concentration of half-maximal effect
Outline: as §2

[17] = A CellTox Green Cytotoxicity Assay to monitor cytotoxicity in HEK293 cells - 16 hour (AID 1224888); note: nearly all actives have a fitted effect of over 35% in size; note: potency is the fitted concentration of half-maximal effect
Outline: as §5

[18] = qHTS assay to identify small molecule antagonists of the estrogen receptor alpha (ER-alpha) signaling pathway using the BG1 cell line in the presence of 0.1 nM 17-beta-estradiol - cell viability counter screen (AID 1259241); note: nearly all actives have a fitted effect of over 40% in size; note: potency is the fitted concentration of half-maximal effect
Outline: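 VM7Luc4E2 cells (endogenous ER-alpha, 4×ERE-luciferase), hormone-starved 5 days in charcoal-stripped FBS, were treated with compounds plus 0.1 nM 17beta-estradiol for 22 hr at 37C; viability read in same wells as CellTiter-Fluor live-cell protease fluorescence.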

[19] = A CellTox Green Cytotoxicity Assay to monitor cytotoxicity in HEK293 cells - 24 hour (AID 1224875)
Outline: as §5

[20] = A CellTox Green Cytotoxicity Assay to monitor cytotoxicity in HepG2 cells - 32 hour (AID 1224883); note: nearly all actives have a fitted effect of over 50% in size; note: potency is the fitted concentration of half-maximal effect
Outline: as §4
% is set by controls: 0 for no effect and ±100 for the full control effect.

Cc1ccc(C)c2ccccc12
active: Potency [8] 38.9 µM
inactive: Potency [1] | Potency [2] | max response [3] -14.8% | Potency [4] | Potency [5] | Potency [6] | Potency [7] | Potency [9] | Potency [10] | Potency [11] | Potency [12] | Potency [13] | Potency [14]

C[C@]12C/C(=C/O)C(=O)C[C@@H]1CC[C@@H]1[C@@H]2CC[C@@]2(C)[C@H]1CC[C@]2(C)O
49.4 µM (active) and inactive: Potency [12]
44.1 µM (active) and inactive: Potency [8]
inactive: Potency [1] | Potency [2] | max response [3] -17.5% | Potency [15] | Potency [4] | Potency [5] | Potency [7] | Potency [9] | Potency [10] | Potency [11] | Potency [16] | Potency [17] | Potency [13] | Potency [14] | Potency [18]

O=[N+]([O-])c1ccc(CCl)cc1
inactive: Potency [1] | Potency [2] | Potency [19] | Potency [15] | Potency [4] | Potency [5] | Potency [6] | Potency [7] | Potency [8] | Potency [9] | Potency [11] | Potency [12] | Potency [16] | Potency [17] | Potency [14] | Potency [18]

CCC(OC(C)=O)C(CC(C)NC)(c1ccccc1)c1ccccc1 (stereo unspecified)
active: Potency [1] 49.4 µM | Potency [3] 49.4 µM | Potency [15] 62.2 µM | Potency [4] 62.2 µM | Potency [6] 55.4 µM | Potency [8] 62.2 µM | Potency [20] 55.4 µM | Potency [12] 55.4 µM | Potency [17] 62.2 µM

Brc1cccc(-c2ccccc2)c1
active: Potency [8] 49.3 µM
inactive: Potency [1] | Potency [2] | max response [3] -11.2% | Potency [4] | Potency [5] | Potency [6] | Potency [7] | Potency [9] | Potency [20] | Potency [11] | Potency [12] | Potency [16] | Potency [14] | Potency [18]

CO/N=C(/C1=NOCCO1)c1ccccc1Oc1ncnc(Oc2ccccc2Cl)c1F
inactive: Potency [1] | Potency [2] | Potency [19] | Potency [15] | Potency [5] | Potency [6] | Potency [7] | Potency [8] | Potency [10] | Potency [12] | Potency [16] | Potency [17] | Potency [13] | Potency [14]

O=[N+]([O-])[O-].[Tl+]
inactive: Potency [1] | Potency [2] | Potency [19] | Potency [15] | Potency [4] | Potency [5] | Potency [6] | Potency [7] | Potency [8] | Potency [20] | Potency [10] | Potency [11] | Potency [12] | Potency [16] | Potency [17] | Potency [13] | Potency [14] | Potency [18]

Cc1ccc2cc3c(ccc4ccccc43)c3c2c1CC3
active: Potency [6] 6.93 µM
inactive: Potency [1] | Potency [2] | max response [3] 6.91% | Potency [15] | Potency [4] | Potency [5] | Potency [7] | Potency [8] | Potency [9] | Potency [10] | Potency [11] | Potency [12] | Potency [16] | Potency [13] | Potency [14]

Clc1ccc(C2(Cn3cncn3)OCCO2)c(Cl)c1
inactive: Potency [1] | Potency [2] | Potency [19] | Potency [4] | Potency [5] | Potency [6] | Potency [7] | Potency [8] | Potency [9] | Potency [10] | Potency [11] | Potency [12] | Potency [16] | Potency [17] | Potency [13] | Potency [14]

O=[N+]([O-])C(Br)Br
inactive: Potency [2] | Potency [15] | Potency [4] | Potency [5] | Potency [7] | Potency [9] | Potency [10] | Potency [11] | Potency [14] | Potency [18]
active: Potency [1] 55 µM | Potency [3] 55 µM | Potency [12] 55 µM

c1cc[n+]2c(c1)-c1cccc[n+]1CC2
inactive: Potency [1] | Potency [2] | Potency [19] | Potency [15] | Potency [5] | Potency [6] | Potency [7] | Potency [8] | Potency [10] | Potency [11] | Potency [12] | Potency [16] | Potency [17] | Potency [13] | Potency [14]
active: Potency [18] 26.6 µM

CCCCC(CC)COC(=O)OOC(C)(C)C (stereo unspecified)
inactive: Potency [1] | max response [3] 0.0606% | Potency [19] | Potency [15] | Potency [4] | Potency [5] | Potency [6] | Potency [7] | Potency [8] | Potency [9] | Potency [20] | Potency [10] | Potency [11] | Potency [12] | Potency [17] | Potency [13] | Potency [14] | Potency [18]

C[C@]12CC[C@H]3[C@@H](CCC4=CC(=O)CC[C@@H]43)[C@@H]1CC[C@@H]2OC(=O)CCc1ccco1
inactive: Potency [1] | Potency [2] | max response [3] -8.1% | Potency [15] | Potency [4] | Potency [5] | Potency [6] | Potency [7] | Potency [9] | Potency [20] | Potency [10] | Potency [11] | Potency [12] | Potency [16] | Potency [17] | Potency [13] | Potency [14] | Potency [18]

C[C@H]1[C@H](c2ccc(Cl)cc2)SC(=O)N1C(=O)NC1CCCCC1
active: Potency [1] 38.9 µM | Potency [3] 43.6 µM | Potency [12] 43.6 µM | Potency [16] 38.9 µM
inactive: Potency [19] | Potency [15] | Potency [5] | Potency [6] | Potency [7] | Potency [8] | Potency [9] | Potency [20] | Potency [11] | Potency [17] | Potency [13] | Potency [14]
